# Data reported in PubChem BioAssay (Tox21).
# Several values for one entry are separate records, joined by “and”; a condition that tells them apart may be missing. Equal values may be shown once. More than one record can exist for a structure, and the calls need not agree. Activity calls are given as the source filed them. Entries that show only a call come without a potency. Unless noted, the call rests on the fitted dose curve; in most records, active means well fitted curve in the direction sought with a large enough effect in the repeat runs; inconclusive means weak or mixed curves; inactive means no such curve, though single readings can be large; an effect the other way counts as inactive or inconclusive.
# How the values were obtained:
# [1] = qHTS assay to identify small molecule antagonists of the thyroid receptor (TR) signaling pathway - cell viability counter screen (AID 743064); further: nearly all actives have a fitted effect of over 50% in size; further: potency means the concentration at half of the fitted maximal effect
# Summary of the method: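 Rat GH3 pituitary tumor cells stably expressing two TR response elements driving luciferase were plated, rested 4 h, then dosed with library compounds and T3 (1 nM final). After 23.5 h at 37 °C, CellTiter-Fluor was added for 30 min and fluorescence recorded.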
# [2] = qHTS assay to identify small molecule antagonists of the thyroid receptor (TR) signaling pathway (AID 743065); further: nearly all actives have a fitted effect of over 55% in size; further: potency means the concentration at half of the fitted maximal effect
# Summary of the method: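 GH3.TRE-Luc rat pituitary cells (two TREs driving luciferase) were dosed with compound, then stimulated with 1 nM T3 (final) for 23.5 h at 37 C. ONE-Glo luminescence was the read-out, with CellTiter-Fluor fluorescence as the cytotoxicity counter-screen.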
# [3] = test system: thyroid hormone receptor (rat, GH3 cells); assay: qHTS assay to identify small molecule agonists of the thyroid receptor (TR) signaling pathway (AID 743066; calls by dose curve)
# [4] = molecular target: Estrogen receptor (Homo sapiens) (UniProt P03372); assay: qHTS assay to identify small molecule antagonists of the estrogen receptor alpha (ER-alpha) signaling pathway (AID 743069; active means well fitted curve in the direction sought with a large enough effect in the signal ratio in the repeat runs, not every such curve was filed as active; inconclusive means weak or mixed curves, or effect the other way; inactive means no such curve, though single readings can be large or run the other way; the % refers to the signal ratio; further: potency means the concentration at half of the fitted maximal effect)
# Summary of the method: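 In this cell-based reporter format, GripTite HEK293 cells harbouring ER-alpha-UAS-bla were grown overnight with 2% charcoal-stripped FBS, dosed with DMSO-dissolved compounds, then challenged with 17beta-estradiol. After 18 hr at 37C, beta-lactamase activity was detected by FRET fluorescence.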
# [5] = qHTS assay to identify small molecule antagonists of the estrogen receptor alpha (ER-alpha) signaling pathway - cell viability counter screen (AID 743074; calls by dose curve; further: nearly all actives have a fitted effect of over 45% in size)
# [6] = molecular target: Estrogen receptor (Homo sapiens) (UniProt P03372); assay: qHTS assay to identify small molecule agonists of the estrogen receptor alpha (ER-alpha) signaling pathway (AID 743075; calls by dose curve; further: potency means the concentration at half of the fitted maximal effect)
# [7] = molecular target: Estrogen receptor (Homo sapiens) (UniProt P03372); assay: qHTS assay to identify small molecule agonists of the estrogen receptor alpha (ER-alpha) signaling pathway using the BG1 cell line (AID 743079); settings: BG1Luc4E2 cells, ERE-luciferase agonist, 22 h; activation: at 70.3 µM (top of the series) unless noted; further: nearly all actives have a fitted effect of over 20% in size; further: potency means the concentration at half of the fitted maximal effect
# [8] = qHTS assay to identify small molecule antagonists of the estrogen receptor alpha (ER-alpha) signaling pathway using the BG1 cell line (AID 743080; calls by dose curve;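 further: BG1 cells stimulated with 17beta-estradiol alongside compound; nearly all actives have a fitted effect of over 25% in size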)
# Summary of the method: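 After 5 days in phenol-red-free 10% charcoal-stripped FBS medium, BG1-Luc-4E2 cells were seeded, left 24 h at 37 C, co-treated with compounds and 17beta-estradiol for 21.5 h, then assayed for viability and luciferase.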
# [9] = qHTS assay to identify small molecule antagonists of the estrogen receptor alpha (ER-alpha) signaling pathway using the BG1 cell line - cell viability counter screen (AID 743081);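 further: compound given together with 17beta-estradiol as the ER stimulus; nearly all actives have a fitted effect of over 45% in size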; further: potency means the concentration at half of the fitted maximal effect
# Aromatase (Homo sapiens) = Aromatase (Homo sapiens) (UniProt P11511); assay: qHTS assay to identify aromatase inhibitors (AID 743083); further: nearly all actives have a fitted effect of over 55% in size; further: potency means the concentration at half of the fitted maximal effect
# [10] = qHTS assay to identify aromatase inhibitors - cell viability counter screen (AID 743084);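 further: cells stimulated with testosterone during compound exposure; nearly all actives have a fitted effect of over 55% in size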; further: potency means the concentration at half of the fitted maximal effect
# [11] = molecular target: Aryl hydrocarbon receptor (Homo sapiens) (UniProt P35869); assay: qHTS assay to identify small molecule that activate the aryl hydrocarbon receptor (AhR) signaling pathway (AID 743085); further: nearly all actives have a fitted effect of over 15% in size; further: potency means the concentration at half of the fitted maximal effect;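 on activation: HG2L7.5c1 human HepG2 liver cells with stably integrated DRE-driven firefly reporter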
# Summary of the method: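 Compounds were tested in HepG2 hepatocellular carcinoma cells harbouring a stably integrated luciferase gene under control of 20 DREs. Increased reporter signal after 24 h treatment at 37C was taken as AhR activation.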
# [12] = qHTS assay to identify small molecule that activate the aryl hydrocarbon receptor (AhR) signaling pathway - cell viability counter screen (AID 743086); further: nearly all actives have a fitted effect of over 45% in size; further: potency means the concentration at half of the fitted maximal effect
# Summary of the method: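 HepG2-AhR-luc (HG2L7.5c1) cells, 4000/well, treated 24 h at 37 C with compound; viability measured as CellTiter-Fluor fluorescence after 30 min in the same wells as the luciferase read.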
# [13] = molecular target: Peroxisome proliferator-activated receptor gamma (Homo sapiens) (UniProt P37231); assay: qHTS assay to identify small molecule antagonists of the peroxisome proliferator-activated receptor gamma (PPARg) signaling pathway (AID 743191; calls by dose curve; further: nearly all actives have a fitted effect of over 30% in size; further: potency means the concentration at half of the fitted maximal effect)
# Summary of the method: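 GeneBLAzer PPARg UAS-bla HEK293H cells, 5 h post-plating, exposed to compounds 17 h at 37C. LiveBLAzer B/G FRET substrate added for 1 h at room temperature; beta-lactamase reporter read by fluorescence intensity.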
# [14] = qHTS assay for small molecule agonists of the antioxidant response element (ARE) signaling pathway (AID 743202; active means well fitted activation curve with a large enough effect in the signal ratio in the repeat runs, not every such curve was filed as active; inconclusive means weak or mixed curves, or effect the other way; inactive means no such curve, though single readings can be large or run the other way; the % refers to the signal ratio)
# Summary of the method: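 HepG2 ARE-bla cells; 16 h treatment at 37 C; FRET-based beta-lactamase fluorescence read after 2 h substrate incubation at room temperature.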
# [15] = qHTS assay for small molecule agonists of the antioxidant response element (ARE) signaling pathway - cell viability counter screen (AID 743203; calls by dose curve; further: nearly all actives have a fitted effect of over 55% in size)
# Summary of the method: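 Viability counter screen: stably transfected ARE-bla HepG2 line, 16 hrs compound exposure at 37C/5% CO2, ATP-based CellTiter-Glo luminescence measured in the reporter wells.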
# [16] = qHTS assay for small molecule activators of the heat shock response signaling pathway - cell viability counter screen (AID 743209); further: nearly all actives have a fitted effect of over 50% in size
# Summary of the method: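 Viability of HSE-bla HeLa cells is measured with CellTiter-Glo in the wells already used for the reporter read. Compound exposure lasts 5 h at 37 C, and luminescence is read after 30 min at room temperature.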
# [17] = qHTS assay for small molecule activators of the heat shock response signaling pathway (AID 743210; active means well fitted activation curve with a large enough effect in the signal ratio in the repeat runs, with a control signal flat, not every such curve was filed as active; inconclusive means weak or mixed curves; the % refers to the signal ratio;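 further: HeLa cells with beta-lactamase reporter driven by heat shock elements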)
# Summary of the method: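 Following overnight attachment, HSE-bla HeLa cells received test compounds for 5 h at 37 C; beta-lactamase activity was then detected via FRET substrate fluorescence.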
# [18] = molecular target: Peroxisome proliferator-activated receptor gamma (Homo sapiens) (UniProt P37231); assay: qHTS assay to identify small molecule agonists of the peroxisome proliferator-activated receptor gamma (PPARg) signaling pathway (AID 743094; active means well fitted activation curve with a large enough effect in the signal ratio in the repeat runs, not every such curve was filed as active; inconclusive means weak or mixed curves, or effect the other way; inactive means no such curve, though single readings can be large or run the other way; the % refers to the signal ratio)
# Summary of the method: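 Reporter activation was scored by fluorescence of cleaved LiveBLAzer B/G substrate (1 h, room temperature) in PPARg-bla HEK293H cells previously treated 17 h at 37C with DMSO-dissolved compounds.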
# [19] = qHTS assay to identify small molecule antagonists of the peroxisome proliferator-activated receptor gamma (PPARg) signaling pathway - cell viability counter screen (AID 743194); settings: Potency: co-treated with 50 nM rosiglitazone unless noted; further: nearly all actives have a fitted effect of over 55% in size
# Summary of the method: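 Cytotoxicity counter screen in PPARg-bla HEK293H cells, same wells as reporter assay. Compounds plus 50 nM rosiglitazone (final) for 17 h at 37 C, then viability read by CellTiter-Glo luminescence.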
# Peroxisome proliferator-activated receptor gamma (Homo sapiens), sequence (P37231 whole entry, looked up): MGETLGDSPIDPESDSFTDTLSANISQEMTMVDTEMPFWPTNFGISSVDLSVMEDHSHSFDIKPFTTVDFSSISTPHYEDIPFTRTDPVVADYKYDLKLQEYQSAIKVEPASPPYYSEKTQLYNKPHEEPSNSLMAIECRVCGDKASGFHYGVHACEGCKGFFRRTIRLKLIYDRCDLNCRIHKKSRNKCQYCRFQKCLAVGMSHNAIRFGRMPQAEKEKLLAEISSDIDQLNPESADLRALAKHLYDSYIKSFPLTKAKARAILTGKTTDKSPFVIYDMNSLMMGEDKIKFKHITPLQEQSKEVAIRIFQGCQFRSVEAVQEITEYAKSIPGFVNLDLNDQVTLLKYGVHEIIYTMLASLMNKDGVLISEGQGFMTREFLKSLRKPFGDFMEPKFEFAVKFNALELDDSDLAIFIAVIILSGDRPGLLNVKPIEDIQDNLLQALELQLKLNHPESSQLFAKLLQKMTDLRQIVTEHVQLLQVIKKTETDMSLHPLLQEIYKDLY
# Aryl hydrocarbon receptor (Homo sapiens), sequence (P35869 whole entry, looked up): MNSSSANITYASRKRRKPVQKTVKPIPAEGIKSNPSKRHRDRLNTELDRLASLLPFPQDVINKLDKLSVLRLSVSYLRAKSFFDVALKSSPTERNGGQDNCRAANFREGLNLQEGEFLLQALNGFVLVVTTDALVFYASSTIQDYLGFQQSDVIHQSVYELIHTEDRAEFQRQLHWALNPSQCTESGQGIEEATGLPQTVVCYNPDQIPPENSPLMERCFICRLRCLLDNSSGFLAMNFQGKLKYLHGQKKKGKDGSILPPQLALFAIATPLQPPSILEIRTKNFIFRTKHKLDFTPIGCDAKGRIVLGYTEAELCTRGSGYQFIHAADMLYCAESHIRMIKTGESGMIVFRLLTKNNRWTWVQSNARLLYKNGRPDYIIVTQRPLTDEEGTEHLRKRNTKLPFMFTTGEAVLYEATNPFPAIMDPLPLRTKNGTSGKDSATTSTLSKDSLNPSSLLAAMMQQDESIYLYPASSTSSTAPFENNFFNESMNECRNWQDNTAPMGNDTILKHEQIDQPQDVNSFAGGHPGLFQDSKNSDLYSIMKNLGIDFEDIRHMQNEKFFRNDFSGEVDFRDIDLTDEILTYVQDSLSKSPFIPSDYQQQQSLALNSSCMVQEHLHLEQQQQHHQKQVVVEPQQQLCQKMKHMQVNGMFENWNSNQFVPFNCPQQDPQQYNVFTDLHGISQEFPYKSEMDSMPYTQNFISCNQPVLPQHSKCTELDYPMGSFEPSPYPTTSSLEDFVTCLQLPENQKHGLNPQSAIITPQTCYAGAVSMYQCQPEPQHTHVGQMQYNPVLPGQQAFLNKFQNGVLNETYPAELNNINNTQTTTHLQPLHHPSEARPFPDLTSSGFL
# Estrogen receptor (Homo sapiens), sequence (P03372 whole entry, looked up): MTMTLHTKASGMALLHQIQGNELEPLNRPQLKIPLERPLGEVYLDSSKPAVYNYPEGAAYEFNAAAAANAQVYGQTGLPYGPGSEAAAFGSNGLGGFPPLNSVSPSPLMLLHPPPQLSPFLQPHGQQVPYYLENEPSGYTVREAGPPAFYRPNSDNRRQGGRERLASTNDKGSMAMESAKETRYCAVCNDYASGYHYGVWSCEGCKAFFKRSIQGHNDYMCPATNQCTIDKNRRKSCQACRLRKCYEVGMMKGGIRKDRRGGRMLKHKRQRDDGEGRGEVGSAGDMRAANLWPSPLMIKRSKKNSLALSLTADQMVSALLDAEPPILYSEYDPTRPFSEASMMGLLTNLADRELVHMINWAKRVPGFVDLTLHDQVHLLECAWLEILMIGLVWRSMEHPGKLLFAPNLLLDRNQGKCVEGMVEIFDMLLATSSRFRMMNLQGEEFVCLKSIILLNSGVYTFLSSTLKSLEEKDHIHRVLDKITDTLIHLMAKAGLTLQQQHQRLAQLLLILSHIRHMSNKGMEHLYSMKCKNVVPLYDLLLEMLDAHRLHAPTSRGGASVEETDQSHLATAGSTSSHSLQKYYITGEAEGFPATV
# Aromatase (Homo sapiens), sequence (P11511 whole entry, looked up): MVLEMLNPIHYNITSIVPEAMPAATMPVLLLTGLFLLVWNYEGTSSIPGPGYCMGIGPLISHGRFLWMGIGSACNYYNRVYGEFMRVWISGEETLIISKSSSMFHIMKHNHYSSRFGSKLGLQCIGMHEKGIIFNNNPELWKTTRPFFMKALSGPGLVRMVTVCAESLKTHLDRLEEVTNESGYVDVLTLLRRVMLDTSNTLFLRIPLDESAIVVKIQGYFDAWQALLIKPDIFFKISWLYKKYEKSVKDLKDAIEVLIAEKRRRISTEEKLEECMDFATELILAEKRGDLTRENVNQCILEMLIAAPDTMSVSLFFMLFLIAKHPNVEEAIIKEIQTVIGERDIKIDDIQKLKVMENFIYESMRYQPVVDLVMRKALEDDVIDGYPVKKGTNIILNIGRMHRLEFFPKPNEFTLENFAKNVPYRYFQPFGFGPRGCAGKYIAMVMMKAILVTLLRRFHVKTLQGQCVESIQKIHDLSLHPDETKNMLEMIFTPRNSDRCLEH
Compound,Potency [1],Potency [2],Potency [3],Potency [4],Potency [5],Potency [6],Potency [7],Potency [8],Potency [9],Potency (Aromatase (Homo sapiens)),Potency [10],Potency [11],Potency [12],Potency [13],Potency [14],Potency [15],Potency [16],Potency [17],Potency [18],Potency [19]
O=NN(c1ccccc1)c1ccccc1,inactive,inactive,inactive,inactive,inactive,53.7 µM [inconclusive] (active) and inactive,47.4 µM (active),inactive,inactive,inactive,inactive,inactive,inactive,inactive,inactive,inactive,inactive,inactive,–,–
O=C(O)CF,inactive,inactive,inactive,inactive,inactive,inactive,inactive,inactive,inactive,inactive,inactive,inactive,inactive,inactive,inactive,inactive,inactive,–,inactive,inactive
CCCCOCCOC(C)=O,inactive,inactive,inactive,inactive,inactive,inactive,inactive,inactive,inactive,inactive,inactive,inactive,inactive,–,inactive,–,inactive,inactive,inactive,inactive
Clc1cccc(C(Cl)(Cl)Cl)n1,inactive,inactive,inactive,inactive,inactive,inactive,inactive,inactive,inactive,inactive,inactive,–,inactive,inactive,inactive,inactive,inactive,inactive,inactive,inactive
CCOP(=S)(OCC)SCSC(C)(C)C,inactive,inactive,inactive,inactive,inactive,inactive,inactive,inactive,inactive,inactive,inactive,inactive,inactive,inactive,inactive,inactive,inactive,inactive,inactive,inactive
CC[n+]1c(-c2ccccc2)c2cc(N)ccc2c2ccc(N)cc21,inactive and 54.2 µM (active),23.7 µM (active) and 27.2 µM (active),inactive,26.8 µM [inconclusive] (active) and 30.8 µM [inconclusive] (active),inactive,4.25 µM [inconclusive] (active) and 19 µM [inconclusive] (active) and 5.47 µM [inconclusive] (active),inactive,inactive,54.2 µM (active),18.8 µM (active) and 26.6 µM (active) and 12.1 µM (active),inactive and 30.5 µM (active),26.6 µM (active) and 29.8 µM (active) and 12.1 µM (active),inactive and 12.1 µM (active),48.8 µM (active) and 26.6 µM (active),–,inactive,inactive,–,–,–
